Among the data in PubChem BioAssay (Tox21) are Potency values, retold here.

Structures are written as SMILES. “And” between values parts separate entries of the source, which are not always exact repeats. Identical values can stand only once. Results filed as inconclusive are left out. Where a structure was tested more than once in an assay, its records may differ in their call. The source made the active and inactive calls. Unless noted, the call rests on the fitted dose curve.

A short description of assay [1]: Nuclear factor erythroid 2-related factor 2/antioxidant responsive element (Nrf2/ARE) small molecule agonists: qHTS cell viability counter screen in human keratinocytes (AID 1919968; active means well fitted curve in the direction sought with a large enough effect in the repeat runs; an effect the other way counts as inactive or inconclusive; further: nearly all actives have a fitted effect of over 55% in size). Put shortly:
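Parallel cytotoxicity read: KeratinoSens HaCaT cells, compound treatment 23 h, viability by CellTiter-Fluor fluorescence 1 h post-reagent.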
A general note: In qHTS, concentration-response curves come from the screen itself.

Assay [2] in a line: Nuclear factor erythroid 2-related factor 2/antioxidant responsive element (Nrf2/ARE) small molecule agonists: luciferase reporter gene qHTS assay in human keratinocytes (AID 1919969; further: nearly all actives have a fitted effect of over 35% in size). (Reporter assays use an easily measured gene product as a stand-in for the process of interest.)
In assay [3] the target is Gonadotropin-releasing hormone receptor (Homo sapiens) (UniProt P30968). The experiment in a line: Human gonadotropin-releasing hormone receptor (GnRHR) small molecule agonists, calcium flux assay in GnRHR-HEK293 cells (AID 1920063). Further: nearly all actives have a fitted effect of over 35% in size. A digest of the protocol: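 Calcium flux, agonist mode, human GnRHR stably integrated in HEK293; dye 1 h at 37 C before compound; Ex/Em=480/540 kinetic read, 3 min; 15 concentrations, triplicate.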

Assay [4] has as its target KiSS-1 receptor (Homo sapiens) (UniProt Q969F8). The experiment in a line: Human kisspeptin (KISS1R) small molecule agonists, calcium flux assay in KISS1R-HEK293 cells (AID 1920064; active means well fitted curve in the direction sought with a large enough effect in the repeat runs; an effect the other way counts as inactive or inconclusive). A digest of the protocol:
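Triplicate 15-concentration series were applied to dye-loaded human KISS1R HEK293 cells, and agonist-evoked calcium fluorescence was captured for 3 min.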
For orientation: Calcium flux is commonly read through the fluorescence of an indicator in the cells.

Assay [5] is described as follows: G protein-coupled receptor (GPCR) small molecule agonists, calcium flux assay: HEK293 wild type cell line counter screen (AID 1920065). A digest of the protocol:
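Non-specific calcium responders were flagged by adding DMSO-dissolved compounds to dye-loaded cells and reading 480/540 nm fluorescence each second for 3 min; ATP served as positive control.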

A short description of assay [6]: p53 small molecule agonists, cell-based qHTS assay with human liver microsomes (AID 1963577).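 Further: p53 response element beta-lactamase reporter cells with liver microsomes plus NADPH.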 Put shortly:
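Metabolically competent format: test substances, human liver microsomes and NADPH (both 0.5 mg/mL final) incubated with p53RE-bla cells 16 h at 37 C. Beta-lactamase reporter signal then quantified by fluorescence.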

The nature of assay [7]: p53 small molecule agonists, cell-based qHTS assay with rat liver microsomes (AID 1963578). A digest of the protocol:
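Each plate received p53RE-bla cells, then compound, then rat liver microsomes and NADPH (both 0.5 mg/mL final). Plates were held 16 h at 37 C, and beta-lactamase activity was detected with LiveBLAzer over 2 h.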

A short description of assay [8]: p53 small molecule agonists, cell-based qHTS assay with human liver microsomes: qHTS cell viability counter screen (AID 1963579). Further: nearly all actives have a fitted effect of over 45% in size. Put shortly:
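Tox21 library compounds, delivered from DMSO stocks, were tested on p53RE-bla cells together with 0.5 mg/mL human liver microsomes and 0.5 mg/mL NADPH (final) over 16 h at 37 C; CellTiter-Glo luminescence served as the cytotoxicity measure.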

The nature of assay [9]: p53 small molecule agonists, cell-based qHTS assay with rat liver microsomes: qHTS cell viability counter screen (AID 1963580). Further: nearly all actives have a fitted effect of over 45% in size. Put shortly:
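After the beta-lactamase ratio was read, CellTiter-Glo was added to the same wells and luminescence measured at 30 min; cells had been treated 16 h at 37 C with compounds, rat liver microsomes and NADPH (0.5 mg/mL final each).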

Assay [10] is described as follows: p53 small molecule agonists, cell-based qHTS assay: qHTS cell viability counter screen (AID 1963581). Further: nearly all actives have a fitted effect of over 45% in size. Put shortly: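 Multiplexed with the reporter read, a CellTiter-Glo step (30 min, room temperature) gauges ATP-based viability of HCT-116 p53RE-bla cells after 16 h compound incubation at 37 C.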
Assay [11] can be described thus: p53 small molecule agonists, cell-based qHTS assay (AID 1963582; active means well fitted activation curve with a large enough effect in the signal ratio in the repeat runs, not every such curve was filed as active; the % refers to the signal ratio). A digest of the protocol:
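Beta-lactamase reporter cells (p53RE-bla) treated with compounds for 16 h at 37 C; FRET substrate, 2 h, room temperature; fluorescence intensity.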

Assay [12] concerns the target 5-hydroxytryptamine receptor 2A (Homo sapiens) (UniProt P28223). The experiment in a line: 5-hydroxytryptamine receptor 2A (HTR2A) small molecule antagonists, cell-based qHTS assay (AID 1963586). Further: nearly all actives have a fitted effect of over 45% in size. Further: potency means the concentration at half of the fitted maximal effect. Put shortly:
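CHO cells stably expressing human HTR2A were plated for 18 h at 37 C, then loaded with calcium dye for 1 h. Compounds were preincubated 5 min at room temperature before DOI (4 nM solution) was added. Kinetic fluorescence was read for 3 min.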

Assay [13] has the same target. The experiment in a line: 5-hydroxytryptamine receptor 2A (HTR2A) small molecule agonists, cell-based qHTS assay (AID 1963587). Further: nearly all actives have a fitted effect of over 30% in size. Put shortly: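 CHO cells stably expressing human HTR2A, plated 18 h, loaded with calcium dye 1 h at 37 C. Agonist mode: compounds added and intracellular calcium fluorescence recorded kinetically for 2 min at 1 sec intervals.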
Assay [14] has as its target Muscarinic acetylcholine receptor M1 (Homo sapiens) (UniProt P11229). The experiment in a line: Cholinergic receptor muscarinic 1 (CHRM1) small molecule antagonists, cell-based qHTS assay (AID 1963588). Further: nearly all actives have a fitted effect of over 40% in size. Further: potency means the concentration at half of the fitted maximal effect. Put shortly: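 Compounds were tested at 15 concentrations in three independent runs. Dye-loaded CHRM1-CHO cells were exposed 5 min at room temperature before stimulation by acetylcholine added at 50nM. Intracellular calcium was read kinetically on FDSS for 3 min.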

Assay [15] shares this target. Kind of assay: Cholinergic receptor muscarinic 1 (CHRM1) small molecule agonists, cell-based qHTS assay (AID 1963589). Further: nearly all actives have a fitted effect of over 35% in size. A digest of the protocol: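 qHTS, 15-point titration, 3 independent runs: compounds pin-transferred onto dye-loaded CHRM1-CHO cells (human M1), calcium fluorescence followed every second to detect agonism.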
Assay [16] in a line: cAMP Responsive Elements (CRE) small molecule agonists, cell-based qHTS assay (AID 1963590). A digest of the protocol:
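Quantitative HTS for CRE agonists: HEK 293T CRE-bla cells, overnight plating, 3 h compound incubation at 37 C/5% CO2, then 2 h room-temperature LiveBLAzer B/G FRET substrate loading.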

A short description of assay [17]: cAMP Responsive Elements (CRE) small molecule antagonists, cell-based qHTS assay (AID 1963591; active means well fitted inhibition curve with a large enough effect in the signal ratio in the repeat runs, not every such curve was filed as active; the % refers to the signal ratio). Put shortly:
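Fluorescence intensity from cleaved LiveBLAzer B/G substrate (2 h, room temperature) quantified CRE-bla activity in HEK 293T cells exposed 3 h to compound with 0.25 uM final NKH477.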

In assay [18] the target is Beta-2 adrenergic receptor (Homo sapiens) (UniProt P07550). The experiment in a line: Adrenergic beta2 receptor (ADRB2) small molecule antagonists, cell-based qHTS assay (AID 1963592). Further: nearly all actives have a fitted effect of over 50% in size. Further: potency means the concentration at half of the fitted maximal effect. Put shortly: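 Assay format: CHO-ADRB2 cells, 18-20hr seeding at 37C/5% CO2, then compound plus 1nM isoproterenol agonist mix for 0.5hr RT. Homogeneous time-resolved fluorescence cAMP detection after 1hr, expressed as 665/615 nm ratio.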

Assay [19] concerns the target D(2) dopamine receptor (Homo sapiens) (UniProt P14416). Kind of assay: Dopamine D2 receptor (DRD2) small molecule agonists, cell-based qHTS assay (AID 1963594). Further: nearly all actives have a fitted effect of over 35% in size. A digest of the protocol:
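HEK293 cells stably expressing human DRD2, pre-treated with PDE inhibitor Ro20-1724 (0.1 mM final) and compound 10 min at room temperature, then stimulated with NKH477 (200nM […]) for 30 min. cAMP read by HTRF (665/620 nm).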

For assay [20] the target is unchanged. The experiment in a line: Dopamine D2 receptor (DRD2) small molecule antagonists, cell-based qHTS assay (AID 1963595; active means well fitted inhibition curve with a large enough effect in the signal ratio in the repeat runs, with a control signal flat; the % refers to the signal ratio). A digest of the protocol:
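Human DRD2 antagonist qHTS measuring cAMP by HTRF. The cells are exposed to compound for 10 min, then to NKH477 (200 nM) and quinpirole (12 nM) for 30 min at RT, with Ro20-1724 (0.1 mM) present throughout.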

Sequence of Beta-2 adrenergic receptor (Homo sapiens) (P07550 whole entry, looked up): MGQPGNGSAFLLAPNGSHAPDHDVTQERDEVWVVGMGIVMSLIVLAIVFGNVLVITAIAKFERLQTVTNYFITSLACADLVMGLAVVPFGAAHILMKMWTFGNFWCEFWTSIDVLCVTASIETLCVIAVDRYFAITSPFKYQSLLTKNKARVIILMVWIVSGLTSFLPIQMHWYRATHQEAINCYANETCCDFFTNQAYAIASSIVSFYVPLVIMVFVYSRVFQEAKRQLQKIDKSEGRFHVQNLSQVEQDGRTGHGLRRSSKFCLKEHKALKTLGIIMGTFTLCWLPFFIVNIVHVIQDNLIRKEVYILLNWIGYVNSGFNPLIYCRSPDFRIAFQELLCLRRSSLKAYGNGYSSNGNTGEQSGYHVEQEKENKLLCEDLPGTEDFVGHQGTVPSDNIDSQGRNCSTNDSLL
Sequence of Muscarinic acetylcholine receptor M1 (Homo sapiens) (P11229 whole entry, looked up): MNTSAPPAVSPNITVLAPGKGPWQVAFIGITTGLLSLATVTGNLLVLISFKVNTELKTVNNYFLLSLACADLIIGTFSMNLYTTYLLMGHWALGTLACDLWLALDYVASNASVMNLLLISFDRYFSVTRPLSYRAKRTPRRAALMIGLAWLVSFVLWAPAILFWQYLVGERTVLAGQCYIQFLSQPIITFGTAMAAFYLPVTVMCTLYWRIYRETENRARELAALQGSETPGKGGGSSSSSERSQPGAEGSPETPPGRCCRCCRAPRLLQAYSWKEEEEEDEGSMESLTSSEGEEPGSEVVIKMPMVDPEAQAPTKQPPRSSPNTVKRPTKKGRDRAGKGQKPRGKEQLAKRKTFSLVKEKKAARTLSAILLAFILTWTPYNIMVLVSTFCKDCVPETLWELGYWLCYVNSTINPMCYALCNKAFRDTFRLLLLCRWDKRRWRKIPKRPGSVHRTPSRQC
Sequence of D(2) dopamine receptor (Homo sapiens) (P14416 whole entry, looked up): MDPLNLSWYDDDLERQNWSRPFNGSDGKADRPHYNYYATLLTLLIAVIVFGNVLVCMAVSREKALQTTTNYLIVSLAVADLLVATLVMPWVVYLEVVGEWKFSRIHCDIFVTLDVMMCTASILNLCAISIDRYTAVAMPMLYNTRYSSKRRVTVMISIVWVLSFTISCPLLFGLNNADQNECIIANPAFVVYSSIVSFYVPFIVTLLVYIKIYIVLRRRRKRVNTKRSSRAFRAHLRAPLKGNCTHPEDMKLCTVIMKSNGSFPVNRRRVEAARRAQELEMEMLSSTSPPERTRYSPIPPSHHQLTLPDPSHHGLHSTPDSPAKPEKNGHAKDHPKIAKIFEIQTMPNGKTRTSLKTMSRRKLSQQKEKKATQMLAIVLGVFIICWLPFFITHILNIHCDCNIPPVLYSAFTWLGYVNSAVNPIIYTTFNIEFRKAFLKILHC
Sequence of 5-hydroxytryptamine receptor 2A (Homo sapiens) (P28223 whole entry, looked up): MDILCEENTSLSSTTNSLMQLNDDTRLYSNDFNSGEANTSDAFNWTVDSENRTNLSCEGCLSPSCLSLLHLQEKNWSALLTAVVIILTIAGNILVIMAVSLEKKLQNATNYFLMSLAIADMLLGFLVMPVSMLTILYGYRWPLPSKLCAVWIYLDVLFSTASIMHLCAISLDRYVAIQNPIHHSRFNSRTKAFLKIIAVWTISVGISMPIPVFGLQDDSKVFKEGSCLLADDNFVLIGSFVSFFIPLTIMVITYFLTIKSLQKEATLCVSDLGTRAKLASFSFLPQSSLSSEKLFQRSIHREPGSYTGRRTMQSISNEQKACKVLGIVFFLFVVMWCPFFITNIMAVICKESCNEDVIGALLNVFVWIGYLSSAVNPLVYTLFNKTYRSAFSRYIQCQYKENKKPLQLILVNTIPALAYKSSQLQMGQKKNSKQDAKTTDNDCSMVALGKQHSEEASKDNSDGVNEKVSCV
Sequence of KiSS-1 receptor (Homo sapiens) (Q969F8 whole entry, looked up): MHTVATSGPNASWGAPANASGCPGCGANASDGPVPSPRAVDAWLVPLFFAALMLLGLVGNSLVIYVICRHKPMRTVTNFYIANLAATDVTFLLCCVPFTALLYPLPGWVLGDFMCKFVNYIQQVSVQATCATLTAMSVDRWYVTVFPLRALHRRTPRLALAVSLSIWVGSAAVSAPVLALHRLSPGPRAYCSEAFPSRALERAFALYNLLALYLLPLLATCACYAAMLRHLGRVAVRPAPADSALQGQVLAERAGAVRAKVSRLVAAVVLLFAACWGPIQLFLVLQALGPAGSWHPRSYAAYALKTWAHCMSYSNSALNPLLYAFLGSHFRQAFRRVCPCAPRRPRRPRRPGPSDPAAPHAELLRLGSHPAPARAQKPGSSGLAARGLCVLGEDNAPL
Sequence of Gonadotropin-releasing hormone receptor (Homo sapiens) (P30968 whole entry, looked up): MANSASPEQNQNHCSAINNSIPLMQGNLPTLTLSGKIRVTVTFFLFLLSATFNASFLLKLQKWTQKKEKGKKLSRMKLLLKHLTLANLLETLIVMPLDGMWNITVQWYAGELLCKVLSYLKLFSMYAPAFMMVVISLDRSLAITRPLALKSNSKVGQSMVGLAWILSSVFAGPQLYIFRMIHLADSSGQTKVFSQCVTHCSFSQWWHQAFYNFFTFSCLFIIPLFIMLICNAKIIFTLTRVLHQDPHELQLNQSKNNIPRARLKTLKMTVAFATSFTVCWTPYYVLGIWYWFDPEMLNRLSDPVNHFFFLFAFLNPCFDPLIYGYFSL

On to `COC(=O)CCCC(=O)OC`, for which the Potency result in [1], in assay [2], in assay [3], in assay [4], in [5] and in assay [6] was “inactive” throughout. Besides, the Potency result in assay [7], in [8], in [9], in assay [10], in assay [11] and in assay [12] was “inactive” throughout. For the same molecule, the Potency result in assay [13], in assay [14], in assay [15], in assay [16], in [17] and in assay [18] was “inactive” each time. Besides, the Potency entry in [19] and in [20] was “inactive” each time.

For `FC(F)(F)c1ccc(Cl)c(Cl)c1`, the Potency entry in assay [1], in assay [2], in assay [3], in assay [4], in [5] and in [6] was “inactive” throughout. Moreover, the Potency entry in assay [7], in assay [8], in [9], in assay [10], in assay [11] and in assay [12] was “inactive” throughout. Further, the Potency result in [13], in [14], in [15], in assay [16], in assay [17] and in assay [18] was “inactive” each time. In assay [20], the Potency entry is “inactive”.

As for `O=C=Nc1ccc(Cc2ccc(N=C=O)cc2)cc1`, the Potency result in assay [1], in [2], in [3], in [4], in assay [5] and in [6] was “inactive” throughout. The Potency result in assay [7], in assay [8], in [9], in assay [10], in assay [11] and in [12] was “inactive” each time. Besides, the Potency entry in assay [13], in assay [14], in assay [15], in [16], in assay [17] and in assay [20] was “inactive” each time.

Take `OCCOCCN1CCN(C(c2ccccc2)c2ccc(Cl)cc2)CC1` (configuration not stated): the Potency entry in assay [1], in [2], in assay [3], in assay [4], in assay [5] and in [6] was “inactive” throughout. In addition, the Potency entry in [7], in assay [8], in assay [9], in assay [10], in assay [11] and in assay [13] was “inactive” in each case. In addition, the Potency entry in assay [15], in assay [16] and in assay [20] was “inactive” in each case. For the same molecule, the Potency is 1.47 µM (active) and 1.63 µM (active) in assay [12]; 7.38 µM (active) in [14]; “inactive and 26.6 µM (active)” in assay [18].

Take `Cc1ccncc1`: the Potency result in assay [1], in assay [2], in [3], in assay [4], in [5] and in assay [6] was “inactive” throughout. Besides, the Potency result in [7], in assay [8], in [9], in assay [10], in assay [11] and in assay [12] was “inactive” throughout. The Potency entry in [13], in assay [14], in assay [15], in [16], in assay [17] and in assay [18] was “inactive” throughout. Further, the Potency result in [19] and in assay [20] was “inactive” throughout.

In the case of `CC(=O)Oc1ccc(C)cc1`, the Potency entry in assay [1], in assay [2], in [3], in assay [4], in [5] and in assay [6] was “inactive” throughout. For the same molecule, the Potency result in assay [7], in assay [8], in [9], in [10], in [11] and in assay [12] was “inactive” throughout. The Potency entry in [13], in [14], in assay [15], in assay [16], in assay [17] and in [18] was “inactive” throughout. Moreover, the Potency entry in [20] is “inactive”.

In the case of `CCCCNC(=O)NS(=O)(=O)c1ccc(N)cc1`, the Potency result in assay [1], in [2], in assay [3], in assay [4], in assay [5] and in assay [6] was “inactive” throughout. Also, the Potency entry in assay [7], in [8], in assay [9], in assay [10], in [11] and in [12] was “inactive” each time. Also, the Potency entry in assay [13], in assay [14], in [15], in [16], in [17] and in assay [19] was “inactive” each time. Further, the Potency entry in [20] was “inactive”.

On to `CCCCCCCC(=O)OCC(O)CO` (configuration not stated), for which the Potency result in assay [1], in [2], in assay [3], in assay [4], in assay [5] and in assay [6] was “inactive” in each case. In addition, the Potency result in assay [7], in assay [8], in assay [9], in assay [10], in assay [11] and in assay [12] was “inactive” each time. The Potency entry in [13], in [14], in assay [15], in assay [17], in assay [18] and in [19] was “inactive” in each case. In addition, the Potency result in assay [20] was “inactive”.
